Assay outcomes (PubChem)
Eya2 inh – Eya2 (human) phosphatase inhibition. recombinant Eya2, OMFP fluorescence dephosphorylation (OMFP is methylfluorescein phosphate). hit rate 0.006% among 330,000. Potency, µM (titrated, usually from 76.9 µM), without a hit: at the top dose activity, negative = inhibition, most hits filed as inhibitors; also: potency is read from the fitted curve at half-maximal effect; % is scaled to controls: 0 for no effect and ±100 for the full control effect
Target sequence (O00167 whole entry, looked up): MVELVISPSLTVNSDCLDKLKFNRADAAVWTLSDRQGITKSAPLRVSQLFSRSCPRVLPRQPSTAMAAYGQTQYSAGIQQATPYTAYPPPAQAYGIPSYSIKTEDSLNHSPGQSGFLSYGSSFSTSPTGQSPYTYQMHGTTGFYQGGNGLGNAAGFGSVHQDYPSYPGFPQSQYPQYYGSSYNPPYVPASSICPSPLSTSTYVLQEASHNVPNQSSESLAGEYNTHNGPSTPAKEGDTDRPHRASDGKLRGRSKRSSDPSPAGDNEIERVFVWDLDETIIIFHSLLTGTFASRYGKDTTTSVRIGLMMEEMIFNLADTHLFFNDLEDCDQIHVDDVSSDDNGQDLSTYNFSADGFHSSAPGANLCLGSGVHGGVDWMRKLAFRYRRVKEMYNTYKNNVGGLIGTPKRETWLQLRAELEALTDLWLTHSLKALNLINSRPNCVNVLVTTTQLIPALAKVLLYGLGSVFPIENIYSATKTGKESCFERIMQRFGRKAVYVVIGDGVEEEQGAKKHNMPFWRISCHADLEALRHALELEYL
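Eya2 protein (added as 0.2 uM solution) was preincubated with compound for 10 min at ambient temperature in 50 mM HEPES pH 7.5, 50 mM NaCl, 5 uM MgCl2, 0.05% BSA, 1 mM DTT. OMFP (added at 50 uM) then reacted 10 min; fluorescence read at 485/525 nm.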
Six1-Eya2 blk – blocks human Six1 binding to Eya2 | AID 651725 | activity change, % (no concentration beside the values) | AlphaScreen GST-Six1/His-Eya2 binding, biochemical; stronger effect = lower value | hit rate 0.56% among 360,000; in the data active = activity change below about -65%; inconclusive = mostly about -30% to -63%; also: % is scaled to controls: 0 for no effect and ±100 for the full control effect
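AlphaScreen with GST-Six1 and His-Eya2 (5X mix: 250 nM and 500 nM), glutathione donor and nickel acceptor beads; buffer 50 mM Tris pH 8.0, 300 mM NaCl, 1 mM TCEP; 1 h at 37 C in the dark.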
CtBP-E1A inh – blocks the CtBP interaction with E1A; AlphaScreen GST-E1A/His-CtBP binding, 1536-well; stronger effect = lower value; activity change, % (test concentration not listed); hit rate 0.49% among 340,000; AID 651724; in the data active = activity change below about -65%; inconclusive = mostly about -30% to -63%; also: % is scaled to controls: 0 for no effect and ±100 for the full control effect
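In 5 uL wells, 23 nL compound meets equimolar GST-E1A and His-CtBP (5X stock 125 nM each) for 2 h, 37 °C. Beads (5X, 50 ug/mL) then 1 h, 37 °C, dark.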
L3MBTL1 inh-1 – blocks human L3MBTL1; AlphaScreen L3MBTL1–H3K9me1 peptide binding; Potency, µM (titrated, usually from 57.1 µM), for the others: at the top dose activity, negative = inhibition, hits mostly inhibitors; Q9Y468; hit rate 0.66% among 230,000; also: potency is read from the fitted curve at half-maximal effect; % is scaled to controls: 0 for no effect and ±100 for the full control effect; nearly all actives have a fitted effect of over 60% in size
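AlphaScreen assay: L3MBTL1 (50 nM final) was preincubated 30 min at room temperature with biotinylated H3(1-15)K9me1 peptide (75 nM final), then 30 min with library compounds; streptavidin donor and nickel chelate acceptor beads (10 ug/mL final) added, 30 min dark.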
uPA surface inh – inhibitors of cell surface uPA generation; hit rate 0.31% among 330,000; AID 540303; Potency, µM (titrated, usually from 38.3 µM), inactives show top-dose activity change, negative = inhibition, hits mostly inhibitors; cell surface uPA generation assay, qHTS; active = well fitted inhibition curve with a large enough effect; inconclusive = small, poorly fitted or top-dose-only effect; inactive = no such curve, though single readings can be large or run the other way; tested in mouse RAW 264.7 cells; also: potency is read from the fitted curve at half-maximal effect; % is scaled to controls: 0 for no effect and ±100 for the full control effect; nearly all actives have a fitted effect of over 55% in size
USP2a block – inhibitors of human ubiquitin-specific protease USP2a; O75604; USP2 core, Ub-CHOP2 coupled fluorogenic reporter, 485/531; Potency, µM (doses to about 38.3 µM), without a hit: at the highest dose activity change, negative = inhibition, most hits filed as inhibitors; hit rate 0.01% among 330,000; AID 463254;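 also: potency is read from the fitted curve at half-maximal effect; plate controls were DMSO wells for no effect and full inhibition by NEM control for full effect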
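Deubiquitinase activity read as fluorescence (485/531 nm) after Ub-CHOP2 cleavage activates the enterokinase reporter on its substrate; USP2 core 10nM, Ub-CHOP2 and substrate 25nM each, 30min compound preincubation then 60min RT; data normalized to NEM, curves fitted.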
L3MBTL1 inh-2 – blocks human L3MBTL1 methyl-lysine binding. L3MBTL1 methyl-lysine binding inhibition, biochemical qHTS. hit rate 91% among 500. AID 540279. Potency, µM, usual class: inhibitors. shares compounds with L3MBTL1 inh-1; also: potency is read from the fitted curve at half-maximal effect; nearly all actives have a fitted effect of over 70% in size
L3MBTL1 ctr – interferes with AlphaScreen signal in L3MBTL1 counterscreen; Potency, µM (titrated, usually from 57.1 µM), inactives show top-dose activity change, negative = inhibition, most hits filed as inhibitors; AlphaScreen counterscreen, signal inhibition; 500 tested, under 10 active; shares compounds with L3MBTL1 inh-1; AID 602224; also: potency is read from the fitted curve at half-maximal effect; 0% is about no effect
Numbers without * were called inactive; ? = inconclusive; nt = no result shown. An excerpt weighted towards active compounds, which were near 1.2% of everything screened. Unless noted, calls follow the shape of the dose curve; as a rule, active = well fitted curve in the direction sought with a large enough effect; inconclusive = small, poorly fitted or top-dose-only effect, or another doubt; inactive = no such curve, though single readings can be large; an effect the other way counts as inactive or inconclusive.

SMILES	Eya2 inh	Six1-Eya2 blk	CtBP-E1A inh	L3MBTL1 inh-1	uPA surface inh	USP2a block	L3MBTL1 inh-2	L3MBTL1 ctr
Cc1ccc(/C=N/Nc2ccc3ccccc3n2)o1	11%	-12	-2	7%	-9%	7%	nt	nt
CC(=O)Nc1ccc2c(c1)OCCO2	12%	0	-2	-1%	2%	3%	nt	nt
O=C(O)Cc1c[nH]c2ccc(O)cc12	8%	-1	1	nt	?	nt	nt	nt
CC(C)N1C(=O)S/C(=C\c2ccc(-c3ccc(Cl)c(C(=O)O)c3)o2)C1=O	1%	-20	nt	?	-24%	2%	nt	nt
CCN(CC(=O)Nc1ccc(NC(C)=O)cc1)C(=O)c1cccc(-n2cccc2)c1	8%	-22	-6	28µM*	-5%	0%	21*	9%
O=c1cc(-c2ccccc2Cl)c2c([nH]1)CCC2	-7%	2	1	28µM*	-1%	3%	?	8%
CC(=O)NCCC1CCN(C(=O)c2cc(COc3ccc(C)nc3)on2)CC1	-1%	2	7	nt	-5%	1%	nt	nt
Cc1ccc(S(=O)(=O)N2CCOCC2)cc1C(=O)OC1CCOC1=O (centres undefined)	-33%	-4	9	4%	14%	2%	nt	nt
CCNc1nc(NCC)n2c(SCC(=O)Nc3ccc(F)cc3)nnc2n1	3%	-14	0	28µM*	-1%	0%	?	18%
O=C(/C=C/c1ccco1)NCC1OCCc2ccccc21 (centres undefined)	7%	?	-11	22µM*	0%	-1%	6*	1%
Nc1ccc2nc(-c3ccccn3)[nH]c2c1	-1%	-75*	-70*	28µM*	-3%	0%	7.5*	?
COc1cc(NC(=O)CSc2nc3c(c(=O)n(C)c(=O)n3C)n2C)cc(OC)c1	2%	-4	-22	nt	1%	1%	nt	nt
N=C1/C(=C\c2ccc(-c3cccc(Cl)c3)o2)C(=O)N=C2SC=C(c3ccccc3)N12	3%	-9	-7	35µM*	2%	?	27*	?
Cc1ccc(N=C2NC(=O)/C(=C\c3ccco3)S2)cc1	5%	-23	0	20µM*	0%	1%	27*	-7%
O=C(Nc1ccc(S(=O)(=O)NC2=NCCCCC2)cc1)c1cccs1	7%	-6	nt	-6%	11%	0%	nt	nt
CC(/C=C\c1cccnc1)=C/C(=O)O	10%	-4	10	28µM*	2%	0%	27*	0%
